Bioassay records: PubChem, National Center for Advancing Translational Sciences (NCATS)
Shown are actives, neighbours in structure and some others; about 11% of the full set was active somewhere.
NS1 function inh: influenza NS1 inhibition; 270,000 tested, 0.4% active; AID 2326; Potency, µM (highest dose often 46.1 µM), for the others: at the top dose activity, positive = more growth; calls by dose curve; also: actives are rising curves; nearly all actives have a fitted effect of over 50% in size
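Compounds were scored for reversing the slow growth caused by influenza A NS1 in S. cerevisiae, measured by optical density at 600 nm. Assay medium contained 2% galactose at pH 6.0; NS1-free yeast of the same strain were the positive control.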
Sm TGR inh: inhibitors of Schistosoma mansoni thioredoxin glutathione reductase. purified TGR, DTNB reduction, TNB absorbance 405 nm. AID 485364. 360,000 tested, 3% active. Potency, µM (titrated, usually from 114 µM), for inactives: top-dose activity change, negative = inhibition, most hits filed as inhibitors. Q962Y6; also: % is scaled to controls: 0 for no effect and ±100 for the full control effect; nearly all actives have a fitted effect of over 60% in size
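TGR 20 nM + NADPH 100 uM (dispensed conc.), cpd preinc 15 min RT; start with NADPH (500 uM addition) then DTNB (15 mM addition). Kinetic TNB absorbance, 405 nm filter. Four-parameter Hill fit across titration.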
Pf growth 48h: P. falciparum growth inhibition at 48 hours (one generation) | P. falciparum luciferase growth in erythrocytes, 48 h | Potency, µM (doses to about 28.7 µM), without a hit: top-dose activity change, negative = inhibition, actives largely listed as inhibitors | 310,000 tested, 5.9% active | AID 504832; also: % is scaled to controls: 0 for no effect and ±100 for the full control effect
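Luciferase-expressing parasites in RBCs, 2% Hct / 0.1% parasitemia final; RPMI 1640 + 0.5% Albumax; 37 C, 5% CO2, one generation; luminescence read-out, lower signal = inhibition.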
Pf growth 96h: inhibits malaria parasite growth, 96 h; P. falciparum luciferase reporter growth, 96 h; Potency, µM (series often up to 28.7 µM), inactives show at the top dose activity change, negative = inhibition, most hits filed as inhibitors; 320,000 tested, 6.9% active; AID 504834; also: % is scaled to controls: 0 for no effect and ±100 for the full control effect
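Plates of compound plus infected erythrocytes (2% hematocrit, 0.05% parasitemia final) incubate 96 hours, 37 C, 5% CO2. Detection reagent added; reduced luminescence from the parasites' luciferase reporter flags inhibition.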
AMA1 RON2 block: disrupts binding of P. falciparum AMA1 to RON2 | 360,000 tested, 0.2% active | Potency, µM (series often up to 58.2 µM), for inactives: at the highest dose activity change, negative = inhibition, actives largely listed as inhibitors | AlphaScreen AMA1-biotinylated RON2 peptide binding | AID 720542;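 also: 0% = vehicle wells and -100% = peptide control; nearly all actives have a fitted effect of over 45% in size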
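AMA1 (3D7) with his tag at 25 nM final met compounds first, then biotinylated RON2 peptide at 25 nM; detection used donor plus acceptor beads, 10 µg/mL apiece, read by AlphaScreen after 30 min at room temperature.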
* hit, by the source's call; ? = inconclusive; nt = not tested or not shown; [ ] = another dose, or the depositor's remark. Unless noted, calls follow the shape of the dose curve; as a rule, active = well fitted curve in the direction sought with a large enough effect; inconclusive = small, poorly fitted or top-dose-only effect, or another doubt; inactive = no such curve, though single readings can be large; an effect the other way counts as inactive or inconclusive. Potency is read from the fitted curve at half-maximal effect.

SMILES	NS1 function inh	Sm TGR inh	Pf growth 48h	Pf growth 96h	AMA1 RON2 block
CCOc1ccc2nc(SCC(=O)NC(=O)NCc3ccco3)sc2c1	-3%	-2%	-1%	34%	-6%
NC(=O)c1nsc(C(=O)N(c2ccccc2)C(C(=O)NC2CCCCC2)c2ccc(O)cc2)c1N (stereo unspecified)	-2%	?	?	10µM*	-3%
CC(=O)N1CCN(C(=O)CCCNC(=O)c2ccc(Cl)cc2)CC1	nt	nt	nt	nt	25%
CCOC(=O)C1CCN(c2c(NCCC(C)C)c(=O)c2=O)CC1	2%	-7%	-23%	5%	16%
O=C(CNC(=O)c1ccc(Br)o1)NNC(=O)c1ccccc1O	nt	-22%	43%	5%	-2%
CCN1CCN(c2ccc(S(=O)(=O)N3CCCCC3)cc2NC(=O)c2ccc([N+](=O)[O-])s2)CC1	nt	-7%	4.7µM*	1.7µM*	-3%
CC(C)NC(=O)N(C)C[C@@H]1Oc2c(NC(=O)Nc3ccccc3)cccc2C(=O)N([C@H](C)CO)C[C@H]1C	nt	nt	nt	nt	11%
O=C(CN1C(=O)/C(=C/c2ccco2)SC1=S)NC1CCS(=O)(=O)C1 (stereo unspecified)	10%	20µM*	22%	?	-10%
Cc1[nH]c(=O)[nH]c(=O)c1S(=O)(=O)N1CCC(C(=O)NC(C)c2ccccc2)CC1 (stereo unspecified)	0%	-2%	-4%	4.1µM*	0%
CSc1nnc(-c2cc3ccccc3cc2O)n1C	-12%	0%	2.1µM*	nt	8%
CCOC(=O)CSC1=NC(=O)/C(=C\c2ccc(Cl)cc2)S1	-186%	3.5µM*	32%	-1%	-18%
O=C(COC(=O)c1ccc(O)cc1O)Nc1cc(-c2ccccc2)nn1-c1ccccc1	nt	-6%	12µM*	4.7µM*	-26%
CC(C)N(CCCNC(=O)c1ccc(N2CCCC2=O)cc1)Cc1ccccc1	nt	2%	-4%	1.3µM*	-3%
CCOC(=O)N1CCC(NC(=O)c2cc3c(-c4cccc(OC)c4)nn(C)c3s2)CC1	3%	-1%	9.3µM*	nt	12%
CCCCn1c(=S)[nH]c2ccc(N3CCOCC3)cc2c1=O	nt	-3%	?	8.3µM*	nt
O=C(NCC1CC1)c1onc(CSc2nc3ccccc3[nH]2)c1C(=O)NCC1CC1	13%	-16%	?	10µM*	-14%
Cc1ccc(-n2nnnc2SCC(=O)NCC2(N3CCCCC3)CCCCC2)c(C)c1	nt	5%	10µM*	7.4µM*	-6%
CC(=O)Nc1ccc2c(c1)CC1(C(=O)N(C)C(=O)N(C)C1=O)C1CCCN21 (stereo unspecified)	12%	45µM*	nt	20%	102%
CC(C)c1ccc(NC(=O)C2C3C=CC(CC3)C2C(=O)O)cc1 (stereo unspecified)	nt	nt	nt	nt	-6%
Cc1ccc(-c2ccc(/C=N/NC(=O)c3ccccc3O)o2)cc1	-1%	0%	0.59µM*	0.83µM*	nt
Cc1nn(S(=O)(=O)c2ccc(C(C)C)cc2)c(C)c1S(=O)(=O)N1CCCCCC1	nt	-12%	nt	nt	nt
O=C(Nc1ccc2c(c1)OCO2)c1cnc(Cl)c(Cl)c1	nt	-7%	114%	158%	-27%
CCOC(=O)c1cc2sccc2n1CC(=O)N1CCCc2ccccc21	-5%	-21%	?	52%	-9%
COc1cc2cc(CN(Cc3nnnn3C3CCCC3)C3CCCC3)c(=O)[nH]c2cc1OC	-14%	-14%	6%	-32%	nt
COc1ccccc1CNCC(=O)Nc1cc(S(=O)(=O)N2CCCCCC2)ccc1Cl	-2%	0%	9.3µM*	?	43%
SMILES	NS1 function inh	Sm TGR inh	Pf growth 48h	Pf growth 96h	AMA1 RON2 block
CC(C)C(OC(=O)CN1C(=O)c2ccccc2C1=O)C(=O)NC1CCCC1 (stereo unspecified)	5%	-1%	9%	-3%	15%
O=C(c1ccccc1)c1ccccc1NC(=O)C1CCCN1Cc1ccccc1 (stereo unspecified)	-10%	-33%	?	?	-7%
Cc1ccc2[nH]c(=O)c(CN(Cc3nnnn3C3CCCC3)C3CCCCC3)cc2c1	-51%	0%	1%	nt	5%
C/C=C(\CS(=O)(=O)c1ccccc1)S(=O)(=O)c1ccccc1	0%	35µM*	?	23%	26%
CC(C)(C)C(=O)N1CCN(c2ccnc3cc(Cl)ccc23)CC1	-4%	0%	?	11%	0%
Cc1cccc(NC(=O)C2CCN(S(=O)(=O)c3c(C)[nH]c(=O)[nH]c3=O)CC2)c1	-1%	8%	46%	13µM*	12%
COC(=O)c1ccccc1NC(=S)NC(=O)c1ccccc1	-8%	11µM*	57%	39%	-2%
COC(=O)C1C(c2ccccc2)C(C(=O)OCc2ccco2)C1c1ccccc1 (stereo unspecified)	-36%	?	10µM*	-4%	11%
Cc1cccc(CS(=O)(=O)Cc2ccc(C(=O)NCc3cccnc3)o2)c1	0%	?	-2%	1.9µM*	2%
COc1ncc(-c2ccc3c(c2)S(=O)(=O)c2cccc(C(=O)O)c2C3=O)cn1	nt	0%	34%	39%	5%
CCOc1ccc(C(=O)N[C@H](C(=O)Nc2ccc(OC)c(S(=O)(=O)N3CCOCC3)c2)C(C)C)cc1	-26%	15%	?	?	-5%
CCCOc1cccc(C(=O)Nc2cccc(-c3nc4ncccc4o3)c2C)c1	nt	5%	nt	nt	nt
CN(C)c1ccc(/C=C(\NC(=O)c2ccccc2)C(=O)NCCN2CCOCC2)cc1	-3%	5%	10%	9.3µM*	-4%
CCN(CC)S(=O)(=O)c1cc(NC(=O)CNc2cccc(S(=O)(=O)N3CCOCC3)c2)ccc1C	nt	1%	?	?	-6%
CN(C)c1ccc(Cc2ccc(N(C)C)cc2)cc1	nt	nt	nt	nt	14µM*
Cc1cc2nc(C)n(CCCN)c2cc1C	1%	-22%	?	-9%	-21%
O=C(Nc1ccccc1C(=O)OCc1cc(=O)n2ccsc2n1)c1ccc(Cl)cc1	nt	0%	nt	nt	nt
CCCCNC(=S)Nc1cc(S(=O)(=O)N2CCCCC2)ccc1C	3%	2µM*	-11%	?	1%
COc1ccc(NC(=O)c2c(NCc3ccc(C)o3)sc3c2CCC(C)C3)c(OC)c1 (stereo unspecified)	nt	28µM*	nt	nt	nt
CCCN1CCN(C(=O)c2cc3c(s2)-c2ccccc2OC3)CC1	-10%	-10%	49%	24%	16%
C#CCNC(=O)c1ccc2sc([C@H]3C[C@H](O)[C@@H](CO)O3)nc2c1	nt	nt	nt	nt	4%
Cc1cc(C)cc(C(=O)NC(=S)Nc2ccc3c(c2)OCCO3)c1	0%	-28%	145%	0.93µM*	0%
Cc1ccccc1CS(=O)(=O)c1nnc([C@H](CC(C)C)NC(=O)OC(C)(C)C)o1	-180%	2µM*	51%	4%	32%
CC(=O)N1c2ccc(S(=O)(=O)N3CCCCCC3)cc2CC1C(=O)NCc1cccc(C)c1 (stereo unspecified)	nt	1%	nt	nt	nt
CC(Sc1nc2ccccc2c(=O)n1C)C(=O)Nc1ccc2c(c1)OCCO2 (stereo unspecified)	nt	-5%	0.15µM*	0.17µM*	-2%
